Source: PubChem BioAssay AID1159580 (chemical genetic matrix, 2015)
Where “and” joins values, the source holds several entries; their conditions need not be identical. Equal entries are not always repeated. The whole screen tested about 5,500 compounds, of which about 2,000 (36%) were called active. Roughly 18% stayed inconclusive and do not appear here. Cut-off read from the data, not from the text of the source: active = normalized growth mostly below about 0.91 (no sharp cut-off); inconclusive = no clear call, values can overlap the other calls; inactive = mostly above about 0.92. The list shows a part of the results.

Experiment: chemical genetic growth profiling, strain panel (AID 1159580);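 note: tested at 20 µM; growth read once vehicle control cultures reached saturation at 30 °C; 1 = growth at the plate median or of vehicle wells; lower values mean less growth of the strain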
Conditions: S. cerevisiae deletion strains, growth OD

Measured: normalized growth

O=C1c2cccc(O)c2C(=O)c2c(O)cccc21
inactive: locus YAL030W, strain snc1, stronger effect = lower value 0.935 | locus YBL061C, strain skt5, stronger effect = lower value 0.929 | locus YBR171W, strain sec66, stronger effect = lower value 0.939 | locus YCL011C, strain gbp2, stronger effect = lower value 0.928 | locus YCL061C, strain MRC1, stronger effect = lower value 0.928 | locus YCL069W, strain vba3, stronger effect = lower value 0.951 | locus YCR088W, strain abp1, stronger effect = lower value 0.97 | locus YDL040C, strain nat1, stronger effect = lower value 0.952 | locus YDR001C, strain nth1, stronger effect = lower value 0.977 | locus YDR297W, strain sur2, stronger effect = lower value 0.949 | locus YEL037C, strain rad23, stronger effect = lower value 0.936 | locus YEL061C, strain CIN8 (second series), stronger effect = lower value 0.957 | locus YER111C, strain swi4, stronger effect = lower value 0.956 | locus YGL173C, strain kem1, stronger effect = lower value 0.947 | locus YGL227W, strain vid30, stronger effect = lower value 0.994 | locus YHR079C, strain IRE1, stronger effect = lower value 0.899 | locus YHR094C, strain hxt1, stronger effect = lower value 0.95 | locus YIL073C, strain SPO22, stronger effect = lower value 0.764 | locus YJL092W, strain hpr5, stronger effect = lower value 0.946 | locus YJL129C, strain trk1, stronger effect = lower value 1.02 | locus YJL134W, strain LCB3, stronger effect = lower value 0.951 | locus YJL154C, strain vps35, stronger effect = lower value 0.955 | locus YKL068W, stronger effect = lower value 0.967 | locus YKL085W, strain MDH1 (second series), stronger effect = lower value 0.944 | locus YKL085W, strain MDH1, stronger effect = lower value 0.944 | locus YKR026C, strain gcn3, stronger effect = lower value 0.97 | locus YKR091W, strain srl3, stronger effect = lower value 0.97 | locus YLL001W, strain dnm1, stronger effect = lower value 0.903 | locus YLL026W, stronger effect = lower value 0.941 | locus YLL041C, strain sdh2, stronger effect = lower value 0.953 | locus YLR102C, strain apc9, stronger effect = lower value 0.961 | locus YLR113W, strain HOG1, stronger effect = lower value 1 | locus YLR342W, strain FKS1 (second series), stronger effect = lower value 0.923 | locus YLR342W, strain FKS1, stronger effect = lower value 0.975 | locus YLR357W, strain rsc2, stronger effect = lower value 0.995 | locus YLR384C, strain iki3, stronger effect = lower value 0.936 | locus YMR125W, strain sto1, stronger effect = lower value 0.959 | locus YMR129W, stronger effect = lower value 0.972 | locus YMR205C, strain PFK2, stronger effect = lower value 0.96 | locus YMR307W, strain GAS1, stronger effect = lower value 0.677 | locus YNL183C, strain NPR1, stronger effect = lower value 0.836 | locus YNL322C, strain KRE1 (second series), stronger effect = lower value 0.965 | locus YNR049C, strain mso1, stronger effect = lower value 0.942 | locus YOL012C, strain htz1 0.695 | locus YOR080W, strain dia2, stronger effect = lower value 0.948 | locus YOR231W, strain MKK1, stronger effect = lower value 0.895 | locus YOR265W, strain rbl2, stronger effect = lower value 0.935 | locus YOR316C, strain cot1, stronger effect = lower value 0.941 | locus YPL078C, strain atp4, stronger effect = lower value 0.897 | locus YPL256C, strain CLN2, stronger effect = lower value 0.996 | locus YPR119W, strain clb2, stronger effect = lower value 0.931 | locus YPR141C, strain kar3, stronger effect = lower value 0.966
active: locus YAL013W, strain DEP1, stronger effect = lower value 0.799 | locus YAL021C, strain ccr4, stronger effect = lower value 0.837 | locus YAL026C, strain drs2, stronger effect = lower value 0.823 | locus YBR009C, strain hhf1, stronger effect = lower value 0.821 | locus YBR021W, strain FUR4, stronger effect = lower value 1.18 [resistant] | locus YBR023C, strain chs3, stronger effect = lower value 0.909 | locus YBR229C, strain ROT2, stronger effect = lower value 0.898 | locus YBR231C, strain swc5, stronger effect = lower value 0.733 | locus YBR279W, strain paf1, stronger effect = lower value 0.905 | locus YCL016C, strain dcc1, stronger effect = lower value 0.77 | locus YCL029C, strain bik1, stronger effect = lower value 0.808 | locus YDL005C, strain med2, stronger effect = lower value 0.167 | locus YDL035C, strain GPR1, stronger effect = lower value 0.703 | locus YDL074C, strain BRE1, stronger effect = lower value 0.658 | locus YDL101C, strain DUN1, stronger effect = lower value 0.616 | locus YDL185W, strain tfp1, stronger effect = lower value 0.789 | locus YDL192W, strain arf1, stronger effect = lower value 0.628 | locus YDR069C, strain doa4, stronger effect = lower value 0.768 | locus YDR101C, strain arx1, stronger effect = lower value 0.745 | locus YDR137W, strain rgp1, stronger effect = lower value 0.268 | locus YDR150W, strain NUM1, stronger effect = lower value 0.861 | locus YDR159W, strain sac3, stronger effect = lower value 0.705 | locus YDR162C, strain NBP2, stronger effect = lower value 0.344 | locus YDR195W, strain ref2 1.22 [resistant] | locus YDR318W, strain mcm21, stronger effect = lower value 0.772 | locus YDR334W, strain swr1, stronger effect = lower value 0.831 | locus YDR335W, strain msn5, stronger effect = lower value 0.85 | locus YDR388W, stronger effect = lower value 0.728 | locus YDR392W, strain spt3, stronger effect = lower value 0.64 | locus YDR502C, strain sam2, stronger effect = lower value 0.673 | locus YEL003W, strain gim4, stronger effect = lower value 0.834 | locus YEL061C, strain CIN8, stronger effect = lower value 0.747 | locus YER015W, strain faa2, stronger effect = lower value 0.911 | locus YER016W, strain bim1, stronger effect = lower value 0.864 | locus YER110C, stronger effect = lower value 0.885 | locus YER155C, strain BEM2 (second series), stronger effect = lower value 0.806 | locus YER155C, strain BEM2, stronger effect = lower value 0.835 | locus YER167W, strain BCK2, stronger effect = lower value 0.77 | locus YFR010W, strain ubp6, stronger effect = lower value 0.862 | locus YGL078C, strain dbp3, stronger effect = lower value 0.874 | locus YGL086W, strain mad1, stronger effect = lower value 0.781 | locus YGL167C, strain pmr1, stronger effect = lower value 0.612 | locus YGL240W, strain doc1, stronger effect = lower value 0.886 | locus YGL248W, strain PDE1, stronger effect = lower value 0.685 | locus YGL253W, strain hxk2, stronger effect = lower value 0.79 | locus YGR078C, strain PAC10, stronger effect = lower value 0.669 | locus YGR135W, strain pre9, stronger effect = lower value 0.698 | locus YGR252W, strain gcn5, stronger effect = lower value 0.625 | locus YHR013C, strain ard1, stronger effect = lower value 0.701 | locus YHR027C, strain rpn1, stronger effect = lower value 0.81 | locus YHR079C, strain IRE1 (second series), stronger effect = lower value 0.915 | locus YHR129C, strain ARP1, stronger effect = lower value 0.777 | locus YHR142W, strain chs7, stronger effect = lower value 0.857 | locus YHR200W, strain rpn10, stronger effect = lower value 0.732 | locus YIL066C, strain RNR3, stronger effect = lower value 0.59 | locus YIL125W, strain kgd1, stronger effect = lower value 0.872 | locus YIR030C, strain dcg1, stronger effect = lower value 0.896 | locus YJL095W, strain BCK1 (second series), stronger effect = lower value 0.878 | locus YJL095W, strain BCK1, stronger effect = lower value 0.379 and 0.881 | locus YJL115W, strain asf1, stronger effect = lower value 0.819 | locus YJL164C, strain tpk1, stronger effect = lower value 0.833 | locus YJL166W, strain qcr8, stronger effect = lower value 0.812 | locus YJL168C, strain set2, stronger effect = lower value 0.927 | locus YJL187C, strain SWE1 (second series), stronger effect = lower value 0.611 | locus YJL187C, strain SWE1, stronger effect = lower value 0.914 | locus YJR043C, strain POL32, stronger effect = lower value 0.767 | locus YJR066W, strain TOR1, stronger effect = lower value 0.796 | locus YKL009W, strain mrt4, stronger effect = lower value 0.844 | locus YKL160W, strain elf1, stronger effect = lower value 0.835 | locus YKL190W, strain CNB1, stronger effect = lower value 0.697 | locus YKR001C, strain vps1, stronger effect = lower value 0.405 | locus YLR027C, strain aat2, stronger effect = lower value 0.878 | locus YLR039C, strain RIC1, stronger effect = lower value 0.178 | locus YLR058C, strain SHM2, stronger effect = lower value 0.684 | locus YLR221C, strain rsa3, stronger effect = lower value 0.856 | locus YLR258W, strain gsy2, stronger effect = lower value 0.909 | locus YLR262C, strain YPT6 (second series), stronger effect = lower value 0.406 | locus YLR262C, strain YPT6, stronger effect = lower value 0.24 | locus YLR268W, strain sec22, stronger effect = lower value 0.606 | locus YLR320W, strain mms22, stronger effect = lower value 0.435 | locus YLR330W, strain CHS5, stronger effect = lower value 0.688 | locus YLR371W, strain rom2, stronger effect = lower value 0.789 | locus YLR418C, strain cdc73, stronger effect = lower value 0.401 | locus YML016C, strain PPZ1, stronger effect = lower value 0.82 | locus YML032C, strain rad52, stronger effect = lower value 0.291 | locus YML120C, strain ndi1, stronger effect = lower value 0.866 | locus YML124C, strain tub3, stronger effect = lower value 0.802 | locus YMR058W, strain fet3, stronger effect = lower value 0.747 | locus YMR078C, strain ctf18, stronger effect = lower value 0.841 | locus YMR223W, strain ubp8, stronger effect = lower value 0.668 | locus YMR231W, strain pep5, stronger effect = lower value 0.882 | locus YMR263W, strain SAP30, stronger effect = lower value 0.756 | locus YNL067W, strain RPL9B, stronger effect = lower value 0.699 | locus YNL071W, strain lat1, stronger effect = lower value 0.831 | locus YNL128W, strain TEP1, stronger effect = lower value 0.638 | locus YNL153C, strain GIM3, stronger effect = lower value 0.568 | locus YNL209W, strain ssb2, stronger effect = lower value 0.879 | locus YNL233W, strain BNI4, stronger effect = lower value 0.729 | locus YNL248C, strain rpa49, stronger effect = lower value 0.55 | locus YNL250W, strain rad50, stronger effect = lower value 0.463 | locus YNL271C, strain bni1, stronger effect = lower value 0.847 | locus YNL298W, strain CLA4, stronger effect = lower value 0.823 | locus YNL307C, strain MCK1, stronger effect = lower value 0.669 | locus YNL322C, strain KRE1, stronger effect = lower value 0.803 | locus YNR052C, strain pop2, stronger effect = lower value 0.59 | locus YOL147C, strain pex11, stronger effect = lower value 0.749 | locus YOR001W, strain rrp6, stronger effect = lower value 0.855 | locus YOR061W, strain CKA2, stronger effect = lower value 0.847 | locus YOR069W, strain VPS5, stronger effect = lower value 0.79 | locus YOR070C, strain gyp1, stronger effect = lower value 0.874 | locus YOR083W, strain WHI5, stronger effect = lower value 0.793 | locus YOR106W, strain vam3, stronger effect = lower value 0.577 | locus YOR136W, strain idh2, stronger effect = lower value 0.845 | locus YOR144C, strain elg1, stronger effect = lower value 0.886 | locus YOR184W, strain ser1, stronger effect = lower value 0.375 | locus YOR270C, strain vph1, stronger effect = lower value 0.364 | locus YOR290C, strain snf2, stronger effect = lower value 0.796 | locus YPL051W, strain arl3, stronger effect = lower value 0.737 | locus YPL106C, strain sse1, stronger effect = lower value 0.705 | locus YPL240C, strain hsp82, stronger effect = lower value 0.909 | locus YPL241C, strain CIN2, stronger effect = lower value 0.847 | locus YPR163C, strain tif3, stronger effect = lower value 0.775 | locus YPR167C, strain met16, stronger effect = lower value 0.851 | strain wtn01, stronger effect = lower value 0.752
0.74 (active) and 0.875 (inactive): locus YHR030C, strain SLT2, stronger effect = lower value
